Experiments:
Assay in all cases: DAPPL (digital affinity profiling via proximity ligation, sequencing); 10 mM Tris-HCl pH 7.5, 50 mM NaCl, 1 mM DTT, 4% glycerol, room temperature, 30 min; GST-TFs on glutathione beads, 16-mer random dsDNA library, 0.1% formaldehyde crosslink after washing; high values mean tight binding
Conditions in all cases: protein: recombinant; tags: N-terminal GST; dsDNA, one strand shown
GABPA = target: T1, GABPA (Homo sapiens, UniProt Q06546 1-454)
T1 sequence: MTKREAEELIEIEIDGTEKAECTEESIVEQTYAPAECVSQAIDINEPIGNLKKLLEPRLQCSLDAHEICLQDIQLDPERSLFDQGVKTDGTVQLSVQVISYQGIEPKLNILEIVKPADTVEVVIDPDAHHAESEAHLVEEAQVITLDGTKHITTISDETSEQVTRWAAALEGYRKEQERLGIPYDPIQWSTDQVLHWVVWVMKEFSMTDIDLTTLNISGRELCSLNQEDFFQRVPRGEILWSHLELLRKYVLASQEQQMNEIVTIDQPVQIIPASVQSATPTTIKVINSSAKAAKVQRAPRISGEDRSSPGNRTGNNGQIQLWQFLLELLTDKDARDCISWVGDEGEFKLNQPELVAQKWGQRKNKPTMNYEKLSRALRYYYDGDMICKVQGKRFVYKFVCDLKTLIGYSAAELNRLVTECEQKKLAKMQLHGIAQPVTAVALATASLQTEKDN
In short: (§1)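 Sequencing on an Illumina NextSeq500 followed washing, crosslinking with 0.1% formaldehyde, proximity ligation (BsaI/T4 ligase, 1 h, 37 °C) and PCR amplification of pools that had been incubated for 30 min at room temperature with 200 nmole of a random double-stranded 16-mer DNA library in Tris/NaCl/DTT/glycerol buffer. Each pool held DNA-barcoded human transcription factors, expressed in yeast as GST fusions and captured on glutathione beads, plus a tag-only sample. Binding signal is a hexamer's read frequency for a factor divided by its frequency in the tag-only sample.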

EHF = target: T2, EHF (Homo sapiens, UniProt Q9NZC4 1-300)
T2 sequence: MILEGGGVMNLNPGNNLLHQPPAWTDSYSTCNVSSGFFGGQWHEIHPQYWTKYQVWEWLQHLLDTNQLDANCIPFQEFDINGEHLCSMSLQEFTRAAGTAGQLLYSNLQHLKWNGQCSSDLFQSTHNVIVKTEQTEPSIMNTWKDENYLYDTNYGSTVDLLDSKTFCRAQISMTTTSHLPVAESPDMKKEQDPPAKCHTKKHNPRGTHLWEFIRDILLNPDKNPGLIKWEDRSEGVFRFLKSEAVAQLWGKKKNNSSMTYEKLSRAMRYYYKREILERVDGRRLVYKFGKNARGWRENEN
In short: as §1

SPI1 = SPI1 (Homo sapiens, UniProt P17947 1-270)
In short: as §1

ELK3 = target: T3, ELK3 (Homo sapiens, UniProt P41970 1-407)
T3 sequence: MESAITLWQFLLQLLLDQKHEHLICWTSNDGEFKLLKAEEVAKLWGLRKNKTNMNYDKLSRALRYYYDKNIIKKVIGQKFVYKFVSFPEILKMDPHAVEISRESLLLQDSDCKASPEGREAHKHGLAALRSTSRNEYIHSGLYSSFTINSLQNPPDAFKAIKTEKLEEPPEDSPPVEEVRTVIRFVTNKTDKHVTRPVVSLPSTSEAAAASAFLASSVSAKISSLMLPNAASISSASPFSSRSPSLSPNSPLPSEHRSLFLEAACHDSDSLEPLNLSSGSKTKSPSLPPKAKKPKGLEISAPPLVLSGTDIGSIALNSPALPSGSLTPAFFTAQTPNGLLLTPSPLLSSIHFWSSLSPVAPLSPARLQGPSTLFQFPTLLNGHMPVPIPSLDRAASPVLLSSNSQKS
In short: as §1

FEV = target: T4, FEV (Homo sapiens, UniProt Q99581 1-238)
T4 sequence: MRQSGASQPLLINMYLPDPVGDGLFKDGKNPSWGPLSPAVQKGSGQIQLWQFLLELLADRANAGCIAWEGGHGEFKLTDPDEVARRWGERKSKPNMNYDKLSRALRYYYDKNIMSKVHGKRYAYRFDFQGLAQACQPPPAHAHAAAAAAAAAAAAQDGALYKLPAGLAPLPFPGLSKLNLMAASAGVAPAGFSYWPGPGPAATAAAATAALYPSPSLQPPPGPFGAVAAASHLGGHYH
In short: as §1

SPIC = target: T5, SPIC (Homo sapiens, UniProt Q8N5J4 1-248)
T5 sequence: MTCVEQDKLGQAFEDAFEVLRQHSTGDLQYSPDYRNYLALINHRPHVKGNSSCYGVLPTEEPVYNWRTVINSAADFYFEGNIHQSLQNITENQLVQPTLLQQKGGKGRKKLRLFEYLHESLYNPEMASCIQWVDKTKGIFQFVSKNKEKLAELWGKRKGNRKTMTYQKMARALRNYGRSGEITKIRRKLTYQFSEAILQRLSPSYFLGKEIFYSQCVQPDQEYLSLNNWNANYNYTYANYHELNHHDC
In short: as §1

ELF3 = target: T6, ELF3 (Homo sapiens, UniProt P78545 1-371)
T6 sequence: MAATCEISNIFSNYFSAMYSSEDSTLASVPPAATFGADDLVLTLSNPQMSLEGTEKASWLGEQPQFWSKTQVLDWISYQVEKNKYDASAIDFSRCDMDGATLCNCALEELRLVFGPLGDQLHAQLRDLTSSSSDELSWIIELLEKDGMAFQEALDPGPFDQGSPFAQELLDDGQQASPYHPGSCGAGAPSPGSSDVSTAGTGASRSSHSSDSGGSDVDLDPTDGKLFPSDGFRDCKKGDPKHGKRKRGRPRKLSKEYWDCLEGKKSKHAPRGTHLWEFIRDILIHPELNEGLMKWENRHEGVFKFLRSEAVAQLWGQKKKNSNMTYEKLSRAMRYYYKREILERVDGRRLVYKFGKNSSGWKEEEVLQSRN
In short: as §1

ETV1 = ETV1 (Homo sapiens, UniProt P50549 1-477)
In short: as §1

ERF = target: T7, ERF (Homo sapiens, UniProt P50548 1-548)
T7 sequence: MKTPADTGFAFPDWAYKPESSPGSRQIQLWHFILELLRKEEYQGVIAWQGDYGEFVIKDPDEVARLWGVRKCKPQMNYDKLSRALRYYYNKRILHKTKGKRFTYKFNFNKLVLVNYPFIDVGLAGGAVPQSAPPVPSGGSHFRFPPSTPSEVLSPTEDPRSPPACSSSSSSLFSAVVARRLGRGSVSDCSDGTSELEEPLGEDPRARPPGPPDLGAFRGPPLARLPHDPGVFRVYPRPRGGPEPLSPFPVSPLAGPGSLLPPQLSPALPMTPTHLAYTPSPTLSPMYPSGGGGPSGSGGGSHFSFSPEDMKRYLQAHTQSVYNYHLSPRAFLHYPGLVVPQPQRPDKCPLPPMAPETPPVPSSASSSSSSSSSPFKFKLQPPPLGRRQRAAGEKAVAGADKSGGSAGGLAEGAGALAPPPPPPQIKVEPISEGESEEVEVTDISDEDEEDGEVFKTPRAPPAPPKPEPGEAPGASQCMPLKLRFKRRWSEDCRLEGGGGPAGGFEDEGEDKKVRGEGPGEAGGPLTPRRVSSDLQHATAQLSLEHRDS
In short: as §1

ETS2 = target: T8, ETS2 (Homo sapiens, UniProt P15036 1-469)
T8 sequence: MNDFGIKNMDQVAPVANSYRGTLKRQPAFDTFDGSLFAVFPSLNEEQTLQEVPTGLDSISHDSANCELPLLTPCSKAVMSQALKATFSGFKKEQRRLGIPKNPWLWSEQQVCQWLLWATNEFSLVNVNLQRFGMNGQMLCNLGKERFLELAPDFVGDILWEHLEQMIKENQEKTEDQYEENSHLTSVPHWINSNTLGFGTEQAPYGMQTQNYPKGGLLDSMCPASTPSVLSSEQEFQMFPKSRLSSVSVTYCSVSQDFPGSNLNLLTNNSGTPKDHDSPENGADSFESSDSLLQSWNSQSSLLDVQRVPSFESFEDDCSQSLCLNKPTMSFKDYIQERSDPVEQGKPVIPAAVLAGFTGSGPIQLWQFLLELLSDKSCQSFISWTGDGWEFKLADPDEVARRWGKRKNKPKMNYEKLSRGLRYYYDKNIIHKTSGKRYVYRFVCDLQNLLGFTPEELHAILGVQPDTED
In short: as §1

ELF5 = target: T9, ELF5 (Homo sapiens, UniProt Q9UKW6-2 1-255)
T9 sequence: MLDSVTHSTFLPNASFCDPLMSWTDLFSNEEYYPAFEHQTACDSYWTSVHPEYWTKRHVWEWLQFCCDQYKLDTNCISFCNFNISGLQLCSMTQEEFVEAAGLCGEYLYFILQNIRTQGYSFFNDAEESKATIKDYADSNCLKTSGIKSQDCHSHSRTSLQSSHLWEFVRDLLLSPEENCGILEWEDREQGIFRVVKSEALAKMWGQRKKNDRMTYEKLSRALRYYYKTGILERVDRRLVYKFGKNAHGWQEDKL
In short: as §1

ETV3 = target: T10, ETV3 (Homo sapiens, UniProt P41162-2 1-143)
T10 sequence: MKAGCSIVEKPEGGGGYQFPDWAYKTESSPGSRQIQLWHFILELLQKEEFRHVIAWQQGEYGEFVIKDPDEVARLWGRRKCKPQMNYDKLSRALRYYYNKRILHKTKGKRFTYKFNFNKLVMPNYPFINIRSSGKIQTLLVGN
In short: as §1

ETV6 = ETV6 (Homo sapiens, UniProt P41212 1-452)
In short: as §1

ETV7 = target: T11, ETV7 (Homo sapiens, UniProt Q9Y603 1-341)
T11 sequence: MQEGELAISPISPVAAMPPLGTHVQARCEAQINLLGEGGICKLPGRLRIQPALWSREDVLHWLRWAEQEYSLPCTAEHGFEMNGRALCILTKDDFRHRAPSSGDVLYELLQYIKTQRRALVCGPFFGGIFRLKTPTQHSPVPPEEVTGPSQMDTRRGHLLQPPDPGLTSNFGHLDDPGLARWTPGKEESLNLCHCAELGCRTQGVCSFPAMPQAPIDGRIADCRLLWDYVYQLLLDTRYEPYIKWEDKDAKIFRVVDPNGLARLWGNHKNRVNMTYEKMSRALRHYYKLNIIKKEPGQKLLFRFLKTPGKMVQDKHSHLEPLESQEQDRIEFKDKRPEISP
In short: as §1

ELF1 = ELF1 (Homo sapiens, UniProt P32519 1-619)
In short: as §1

ELK4 = target: T12, ELK4 (Homo sapiens, UniProt P28324-2 1-405)
T12 sequence: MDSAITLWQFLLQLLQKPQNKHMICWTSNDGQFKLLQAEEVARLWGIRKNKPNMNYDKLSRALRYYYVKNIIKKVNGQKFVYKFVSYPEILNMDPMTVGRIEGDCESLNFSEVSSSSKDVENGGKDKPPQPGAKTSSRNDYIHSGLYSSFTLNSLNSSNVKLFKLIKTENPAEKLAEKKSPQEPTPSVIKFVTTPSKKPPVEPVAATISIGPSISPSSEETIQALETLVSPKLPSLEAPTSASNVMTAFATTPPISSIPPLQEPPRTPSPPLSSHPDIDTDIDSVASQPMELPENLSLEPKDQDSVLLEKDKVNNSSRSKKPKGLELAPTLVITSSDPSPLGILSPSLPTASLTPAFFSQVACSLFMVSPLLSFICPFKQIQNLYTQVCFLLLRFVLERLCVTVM
In short: as §1

Chain of ETV1 (P50549 whole entry): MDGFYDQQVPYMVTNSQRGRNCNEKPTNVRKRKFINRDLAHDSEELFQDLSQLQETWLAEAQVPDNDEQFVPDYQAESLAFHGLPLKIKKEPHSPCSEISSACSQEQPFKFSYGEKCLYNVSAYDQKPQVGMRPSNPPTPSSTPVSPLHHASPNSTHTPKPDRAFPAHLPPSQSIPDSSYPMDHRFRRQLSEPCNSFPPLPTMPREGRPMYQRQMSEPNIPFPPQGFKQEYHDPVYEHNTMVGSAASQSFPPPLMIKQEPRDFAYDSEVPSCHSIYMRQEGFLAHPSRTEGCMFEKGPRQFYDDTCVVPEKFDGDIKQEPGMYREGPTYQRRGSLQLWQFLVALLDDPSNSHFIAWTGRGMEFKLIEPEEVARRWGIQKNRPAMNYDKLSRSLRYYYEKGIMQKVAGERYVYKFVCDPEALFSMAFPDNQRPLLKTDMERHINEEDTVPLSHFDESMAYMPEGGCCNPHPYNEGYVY
Chain of ELF1 (P32519 whole entry): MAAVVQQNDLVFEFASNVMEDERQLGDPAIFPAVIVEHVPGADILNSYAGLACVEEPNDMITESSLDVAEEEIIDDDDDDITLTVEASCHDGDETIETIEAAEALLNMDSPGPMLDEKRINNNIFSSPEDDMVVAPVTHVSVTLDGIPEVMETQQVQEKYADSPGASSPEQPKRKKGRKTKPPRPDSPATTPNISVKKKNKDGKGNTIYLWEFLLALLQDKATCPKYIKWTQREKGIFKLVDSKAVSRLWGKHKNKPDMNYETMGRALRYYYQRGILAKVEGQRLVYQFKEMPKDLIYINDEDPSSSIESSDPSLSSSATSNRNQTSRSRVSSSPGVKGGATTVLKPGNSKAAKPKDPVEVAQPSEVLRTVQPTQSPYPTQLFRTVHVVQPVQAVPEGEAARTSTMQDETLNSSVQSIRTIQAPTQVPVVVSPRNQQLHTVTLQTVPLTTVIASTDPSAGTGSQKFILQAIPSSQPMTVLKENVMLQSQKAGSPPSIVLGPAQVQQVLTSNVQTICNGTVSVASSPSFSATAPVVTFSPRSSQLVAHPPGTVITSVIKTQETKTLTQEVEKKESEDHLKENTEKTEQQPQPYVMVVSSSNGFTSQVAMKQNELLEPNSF
Chain of ETV6 (P41212 whole entry): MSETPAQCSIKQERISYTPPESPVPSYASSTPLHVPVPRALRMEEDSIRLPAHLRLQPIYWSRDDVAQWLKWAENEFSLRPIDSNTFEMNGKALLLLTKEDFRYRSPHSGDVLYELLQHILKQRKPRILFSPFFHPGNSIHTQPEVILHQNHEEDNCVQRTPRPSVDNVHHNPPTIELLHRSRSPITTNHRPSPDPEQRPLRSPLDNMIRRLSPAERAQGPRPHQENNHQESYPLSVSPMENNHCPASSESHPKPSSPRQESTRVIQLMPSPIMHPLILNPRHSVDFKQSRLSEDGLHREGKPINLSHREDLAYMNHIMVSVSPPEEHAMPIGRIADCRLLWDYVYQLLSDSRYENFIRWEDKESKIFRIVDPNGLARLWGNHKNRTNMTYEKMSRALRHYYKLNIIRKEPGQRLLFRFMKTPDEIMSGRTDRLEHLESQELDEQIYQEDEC

AGTAGC
binding signal (GABPA): 1.03 fold enrichment (6-mer frequency, TF over GST control) | binding signal (EHF): 1.01 fold enrichment (6-mer frequency, TF over GST control) | binding signal (SPI1): 1.22 fold enrichment (6-mer frequency, TF over GST control) | binding signal (ELK3): 1.05 fold enrichment (6-mer frequency, TF over GST control) | binding signal (FEV): 1.04 fold enrichment (6-mer frequency, TF over GST control) | binding signal (SPIC): 1.04 fold enrichment (6-mer frequency, TF over GST control) | binding signal (ELF3): 1.03 fold enrichment (6-mer frequency, TF over GST control) | binding signal (ETV1): 1.05 fold enrichment (6-mer frequency, TF over GST control) | binding signal (ERF): 1.01 fold enrichment (6-mer frequency, TF over GST control) | binding signal (ETS2): 1.07 fold enrichment (6-mer frequency, TF over GST control) | binding signal (ELF5): 1.04 fold enrichment (6-mer frequency, TF over GST control) | binding signal (ETV3): 1.08 fold enrichment (6-mer frequency, TF over GST control) | binding signal (ETV6): 1.08 fold enrichment (6-mer frequency, TF over GST control)

AAGGCC
binding signal (SPIC): 1.06 fold enrichment (6-mer frequency, TF over GST control) | binding signal (ETV7): 1.01 fold enrichment (6-mer frequency, TF over GST control)

CACTGA
binding signal (GABPA): 1.09 fold enrichment (6-mer frequency, TF over GST control) | binding signal (ELF1): 1.02 fold enrichment (6-mer frequency, TF over GST control) | binding signal (ELK3): 1.07 fold enrichment (6-mer frequency, TF over GST control) | binding signal (SPIC): 1.06 fold enrichment (6-mer frequency, TF over GST control) | binding signal (ELK4): 1.01 fold enrichment (6-mer frequency, TF over GST control) | binding signal (ETV1): 1.09 fold enrichment (6-mer frequency, TF over GST control) | binding signal (ETS2): 1.04 fold enrichment (6-mer frequency, TF over GST control)
